Inconclusive results are not listed. Unmarked numbers belong to inactive results. Active and inactive are the calls of the source. The call rests on the fitted dose curve; in most records, active means well fitted inhibition curve with a large enough effect in the repeat runs; inconclusive means weak or mixed curves; inactive means no such curve, though single readings can be large or run the other way.
On the % scale 0 is the no-effect control and ±100 the full control effect; potency means the concentration at half of the fitted maximal effect.

Cytochrome P450 2C19 (Homo sapiens), sequence (P33261 whole entry, looked up): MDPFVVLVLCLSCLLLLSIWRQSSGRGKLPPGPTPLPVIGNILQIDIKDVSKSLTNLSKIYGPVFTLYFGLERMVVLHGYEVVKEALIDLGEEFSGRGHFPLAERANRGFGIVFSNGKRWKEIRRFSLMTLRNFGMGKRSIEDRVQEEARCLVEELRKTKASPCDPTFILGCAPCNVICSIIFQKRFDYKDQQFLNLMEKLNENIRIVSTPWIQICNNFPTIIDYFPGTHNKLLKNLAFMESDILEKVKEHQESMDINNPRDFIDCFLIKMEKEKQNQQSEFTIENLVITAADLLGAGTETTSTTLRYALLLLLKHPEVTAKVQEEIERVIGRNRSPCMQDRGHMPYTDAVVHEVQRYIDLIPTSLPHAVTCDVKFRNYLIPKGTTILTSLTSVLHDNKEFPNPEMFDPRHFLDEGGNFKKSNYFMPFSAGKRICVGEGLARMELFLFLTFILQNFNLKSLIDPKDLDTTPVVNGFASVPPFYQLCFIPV

The target in this test is Cytochrome P450 2C19 (Homo sapiens) (UniProt P33261). The test can be described thus: Cytochrome P450 Family 2 Subfamily C Member 19 (CYP2C19) small molecule antagonists: luciferase reporter qHTS assay (AID 1671197). Further: nearly all actives have a fitted effect of over 65% in size. As to conditions: P450-Glo CYP2C19 enzyme, luciferin luminescence, 1 h; series mostly up to 52.9 µM; activity change, negative = inhibition: at the top concentration. An excerpt:
National Center for Advancing Translational Sciences [NCATS]
U.S. Environmental Protection Agency [EPA]
National Institutes of Environmental Health Sciences [NIEHS]
National Toxicology Program [NTP]
U.S. Food and Drug Administration [FDA]
Cytochrome P450 (CYP) enzymes are membrane-bound hemeproteins that play a key role in metabolism of drugs and xenobiotics. Evaluation of the effect of chemicals on CYP isozymes is useful to minimize the adverse drug reactions and toxicities in drug development process. Tox21 chemicals were tested for their effect on CYP enzyme activities by using P450-Glo (TM) screening systems (Promega Corporation, Madison, WI). These systems provide a luminescent method containing proluciferin substrates and are converted to luciferin products by CYP isozymes. The luciferin products formed are detected with a luciferin detection reagent, and the amount of light produced is proportional to CYP activity. P450-Glo (TM) CYP2C19 screening system (Catalog. No. V9880) was used to detect the compounds that interfere in CYP2C19 activity. The positive control compound used for CYP2C19 assay is ketoconazole (Sigma-Aldrich, St. Louis, MO).
Tox21 Assay Protocol Summary:
Two ul of enzyme-substrate mix was dispensed into medium binding white/solid 1536-well plates (Greiner Bio-One North America Inc., Monroe, NC) using a BioRaptr Flying Reagent Dispenser (FRD, Beckman Coulter, Brea, CA). Compounds dissolved in DMSO and positive control (ketoconazole) were transferred to the assay plates at 23 nl using a Pintool station (Wako, San Diego, CA). The assay plates were incubated at room temperature for 10 min. Then 2 ul of NADPH regeneration solution was added to each well of the assay plates using an FRD and incubated at 37C for 1 h. The reaction was stopped by adding 4 ul of detection reagent using an FRD and after 20 min incubation at room temperature the luminescence signal was measured using a ViewLux plate reader (Perkin Elmer, Shelton, CT). Data were expressed as relative luminescence units.
Regarding `CCCCOC(=O)CCCCCCCC(=O)OCCCC`, the Potency was 35.6 µM (active).

For the compound `Cc1nn(C)c(Oc2ccccc2)c1/C=N/OCc1ccc(C(=O)OC(C)(C)C)cc1`, the Potency was 2 µM (active).

Regarding `CN1Cc2cc(C(=O)N3CCC(C4CCNCC4)CC3)ccc2NC(CC(=O)O)C1=O` (stereo not given), the “activity change, negative = inhibition” value is 31.7%.

`COc1cc2nc(Cl)nc(N)c2cc1OC`: the “activity change, negative = inhibition” value was -0.432%.

With `CCCCCCCN`, the “activity change, negative = inhibition” value was -1.18% [at 115 µM].

On to `CCOc1ccc(N=Nc2ccc(/C=C/c3ccc(N=Nc4ccc(OCC)cc4)cc3S(=O)(=O)O)c(S(=O)(=O)O)c2)cc1`, for which the “activity change, negative = inhibition” value is -3.57% [at 115 µM].

`Clc1ccc(Cn2c(CN3CCCC3)nc3ccccc32)cc1`: the Potency was 0.776 µM (active).

For the compound `CCO[Si](CCCCl)(OCC)OCC`, the Potency is 31.4 µM (active).

For `c1ccc(-c2ccccn2)nc1`, the “activity change, negative = inhibition” value is -11.7% [at 115 µM].

Consider `CC(C)Cc1ccc(C(C)C(=O)OCc2ccccn2)cc1` (stereo not given), for which the Potency is 7.76 µM (active).

In the case of `C=CCOC(=O)CCC1CCCCC1`, the “activity change, negative = inhibition” value was 6.61% [at 115 µM].

As for `O=C(Nc1ccccc1)c1ccccc1O`, the Potency was 22.4 µM (active).

`CN(C)c1ccc(C(c2ccccc2)c2ccc(N(C)C)cc2)cc1`: the Potency is 1.59 µM (active).

`CC/C=C\CCOC(=O)CC`: the “activity change, negative = inhibition” value is -7.34% [at 115 µM].

Regarding `CCCCC(CC)CN1C(=O)C2C3C=CC(C3)C2C1=O` (stereo not given), the Potency is 3.56 µM (active).

As for `CN1CCC(N(Cc2cccs2)c2ccccc2)CC1`, the “activity change, negative = inhibition” value was 19.8%.

Regarding `Brc1c2ccccc2c(Br)c2ccccc12`, the activity change, negative = inhibition was -7.43% [at 10.5 µM].

On to `CCC(C)c1cc(C(C)(C)C)c(O)c(C(C)(C)C)c1` (stereo not given), for which the “activity change, negative = inhibition” value is -0.343% [at 115 µM].

`CCCCCC[C@@H](O)C/C=C\CCCCCCCC(=O)OC`: the Potency was 25.3 µM (active).

Turning to `C[N+]1(CC2COC(c3ccccc3)(C3CCCCC3)O2)CCCCC1` (stereo not given), the “activity change, negative = inhibition” value was -0.738%.

Regarding `CC(=O)[O][Al][O]C(C)=O`, the “activity change, negative = inhibition” value was 2.84% [at 115 µM].

With `CN1CCN(C(c2ccccc2)c2ccccc2)CC1`, the “activity change, negative = inhibition” value is -7.37%.

For the compound `S=C([S-])NCCNC(=S)[S-].[Mn+2]`, the Potency is 17.8 µM (active).

In the case of `CC(C)(CO)[N+](=O)[O-]`, the “activity change, negative = inhibition” value was -13.4% [at 115 µM].

Take `O=C1CCCCCCCCCCCC(=O)OCCO1`: the Potency is 71 µM (active).

For `O=C(O)CC(=O)C(=O)O`, the Potency was 56.6 µM (active).

Turning to `CCN(CC)CCNC(=O)c1cc(Br)c(N)cc1OC`, the “activity change, negative = inhibition” value was -4.31%.

Turning to `CN(C)CCOC(c1ccccc1)c1ccc(Br)cc1` (stereo not given), the Potency was 13.8 µM (active).

For the compound `CCc1cc(C2=C(C(=O)O)N(c3ccccc3C(F)(F)F)S(=O)(=O)c3ccccc32)cc2c1OCO2`, the Potency is 78.7 µM (active).

For the compound `O=C(OCCc1ccccc1)c1ccccc1`, the Potency was 12.6 µM (active).

On to `C[C@@H]1C[C@H]2O[C@@]3(O[C@@H]2C(C)(C)O)[C@H](O)[C@@]2(C)[C@@H]4CC[C@H]5C(C)(C)[C@@H](O[C@@H]6OC[C@@H](O)[C@H](O)[C@H]6O)CC[C@@]56C[C@@]46CC[C@]2(C)[C@@H]13`, for which the “activity change, negative = inhibition” value was -29.1%.

On to `COC(=O)C1=C(C)NC(COC(N)=O)=C(C(=O)OC(C)C)C1c1cccc(Cl)c1Cl` (stereo not given), for which the Potency is 15.5 µM (active).

Take `C/C=C/C=C/CO`: the “activity change, negative = inhibition” value is -1.78% [at 115 µM].

On to `CCOCC(O)COc1ccc(NC(=O)CC[S+](C)C)cc1` (stereo not given), for which the “activity change, negative = inhibition” value is 17.3%.

Take `O=C1C(O)=C(O)C(=O)C(O)=C1O`: the “activity change, negative = inhibition” value is 9.61%.

Take `NCCCN1CCOCC1`: the “activity change, negative = inhibition” value is 9.08% [at 115 µM].

Turning to `CN(Cc1ccc(C(C)(C)C)cc1)Cc1cccc2ccccc12`, the Potency was 8.71 µM (active).

On to `ClCCOCCOCCCl`, for which the “activity change, negative = inhibition” value is 1.52% [at 115 µM].

As for `CCOC(=O)COC(=O)c1cc(Oc2ccc(C(F)(F)F)cc2Cl)ccc1[N+](=O)[O-]`, the Potency is 11.2 µM (active).

Turning to `c1cc(CCCc2ccncc2)ccn1`, the Potency was 1.59 µM (active).

Values taken from PubChem BioAssay (Tox21).
